# Most compounds without a hit are left out; they make up all but 5.7% or so of the library.
# S2 tox – reduces viability in counter-screen for ATXN expression inhibitors. S2 cells (HEK-293 line with an ATXN2-luciferase reporter) viability, CellTiter-Fluor protease fluorescence, 24 h. Potency, µM (doses to about 56.7 µM), hits mostly cytotoxic. actives 0.49% (n = 400,000). AID 651635; further: potency means the concentration at half of the fitted maximal effect; nearly all actives have a fitted effect of over 40% in size
# HepG2 tox – kills HepG2 cells in TGF-b inhibitor counter-screen | HepG2 CAGA-GFP viability, ATP luminescence, 18 h | Potency, µM (highest dose often 46.1 µM), for inactives: top-dose activity change, negative = cytotoxicity, actives largely listed as cytotoxic | actives 0.76% (n = 410,000) | AID 588856; further: potency means the concentration at half of the fitted maximal effect
#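 CellTiter-Glo luminescence gave cytotoxicity after 18 hours at 37 degrees C. The cells were HepG2 CAGA-GFP in 1% FBS DMEM, stimulated with 500 pg/mL TGF-beta after compound addition. %Activity was normalised to no-cell wells (complete cell-killing) and DMSO (no toxicity), and curves were fitted and classified.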
# TGFb inhibitor – inhibitors of TGF-b signaling; HepG2 CAGA-GFP TGF-b/SMAD3 reporter, GFP fluorescence, 18 h; TGF-beta stimulated, 500 pg/mL final; Potency, µM (series often up to 46.1 µM), inactives show at the highest dose activity, negative = inhibition, hits mostly inhibitors; AID 588855; actives 1.2% (n = 410,000); further: potency means the concentration at half of the fitted maximal effect; on the % scale 0 is the no-effect control and ±100 the full control effect; nearly all actives have a fitted effect of over 65% in size
#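 HEPG2 CAGA-GFP reporter cells (1000/well, DMEM with 1% FBS) received compounds, then recombinant TGF-beta at 500 pg/mL final for 18 hours at 37 degrees C. Per-cell GFP summed per well was normalised to unstimulated and stimulated DMSO controls before curve fitting.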
# ATXN2 expr inh – inhibitors of ATXN2 expression. HEK-293 ATXN2-luciferase reporter, luminescence, 24 h. Potency, µM (titrated, usually from 57 µM), inactives show at the highest dose activity change, negative = inhibition, most hits filed as inhibitors. actives 0.72% (n = 360,000). AID 1745845; further: potency means the concentration at half of the fitted maximal effect; on the % scale 0 is the no-effect control and ±100 the full control effect; nearly all actives have a fitted effect of over 55% in size
#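 ATXN2-luciferase reporter cells (luciferase flanked by upstream and downstream ATXN2 gene portions) were treated 24 h at 37 °C with compounds at up to 57 uM. SteadyGlo luminescence gave expression; GF-AFC fluorescence gave viability.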
# IL1B secr inh – inflammasome signaling inhibition, IL-1 beta readout; THP-1 LPS/ATP IL-1B secretion, AlphaLISA, 16 h; stronger effect = lower value; activity change, % at 57.5 µM; actives 4.7% (n = 360,000); AID 743279; in the data active means activity change below about -50%; inconclusive means mostly about -30% to -49%; further: on the % scale 0 is the no-effect control and ±100 the full control effect
#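 Secreted IL-1B measured by AlphaLISA bead assay after 16 h compound exposure of THP-1 cells; compounds (final up to 57.5 uM) added 1 h before LPS (250 ng/mL) and ATP (1.25 mM) stimulation; lower signal means less secretion.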
# Starred values were filed as active, the others as inactive; i = inactive; ? = inconclusive; nt = not tested or not shown. Unless noted, the call rests on the fitted dose curve; in most records, active means well fitted curve in the direction sought with a large enough effect; inconclusive means small, poorly fitted or top-dose-only effect, or another doubt; inactive means no such curve, though single readings can be large; an effect the other way counts as inactive or inconclusive.
SMILES,S2 tox,HepG2 tox,TGFb inhibitor,ATXN2 expr inh,IL1B secr inh
Cn1cnnc1SCC(=O)n1c2ccccc2c2ccccc21,i,-3.4%,1.6%,-1.6%,17.1
COc1ccc(C2CC(O)(c3ccccc3)Oc3cc(OC)c(OC)c(OC)c32)cc1 (centres undefined),?,-35.6%,?,-13.8%,-0.3
Cn1c(=O)c2[nH]c(SCCN)nc2n(C)c1=S,i,0.0%,7.4%,0.9%,29.9
O=C(c1cc2ccccc2o1)N1CCN(C/C=C/c2ccccc2)CC1,i,-17.1%,?,-20.6%,-54.5*
Cc1cccc(CSc2cn(CC(=O)N3CCCCC3)c3ccccc23)c1,nt,-7.3%,-2.5%,nt,nt
O=c1c(O)c(-c2ccc(O)cc2)oc2cc(O)cc(O)c12,i,-24.2%,-1.5%,38.6%,28.0
Cc1nc(CN2CCN(S(=O)(=O)c3c(Cl)cc(Br)cc3Cl)CC2)cs1,i,-10.5%,12.3%,-0.5%,-52.8*
CC1(C)Cc2ccccc2C(Nn2cnnc2)=N1,i,6.9%,-13.6%,3.8%,-3.8
COc1cc(CNCc2ccccn2)ccc1OCc1ccc(Cl)cc1Cl,i,-70.4%,?,-23.1%,-53.4*
COc1cc2cc(/C=C/C(=O)c3ccco3)c(Cl)nc2cc1OC,i,12.6µM*,?,-7.5%,35.0
COc1cc(CNCCN2CCOCC2)ccc1OCc1ccc(Cl)cc1Cl,nt,-100.9%,20µM*,?,?
O=C(CCl)N(Cc1cc(=O)[nH]c2ccccc12)c1ccccc1,?,-92.1%,11.2µM*,nt,-77.6*
CCOc1cc(CNC(=O)c2ccc3c(c2)N(C)C(=O)C2CCCCN32)cc(OCC)c1OCC (centres undefined),i,-34.6%,0.5%,-12.6%,nt
CCc1ccc(S(=O)(=O)c2nnn(-c3cccc(C)c3)c2N)cc1,i,-2.2%,-9.3%,-4.8%,nt
COc1cccc(CN2CCN(Cc3[nH]c4ccccc4c3C)CC2CCO)c1 (centres undefined),i,-41.2%,-27.2%,-14.7%,-78.3*
NS(=O)(=O)c1cc(C(=O)Nc2ccc3c(c2)CCC3)ccc1Cl,i,-9.7%,-13.3%,31.3%,-67.6*
CC(C)(C)Cc1c(-c2ccc(Br)cc2)nc2ccc(Br)cn12,?,-33.2%,15.8µM*,-27.6%,38.5
COc1ccc(NC(=O)CCn2c(-c3ccc(F)cc3)cc(C(C)=O)c2C)c(OC)c1,nt,-7.3%,?,nt,nt
COc1ccccc1C(=O)N(CCC1CCCN1C)c1nc2ccccc2s1 (centres undefined),i,4.6%,?,1.9%,-78.3*
COc1cccc(NC(=O)c2ccccc2OCC(=O)Nc2ccc(Br)cc2)c1,nt,-11.9%,?,nt,nt
Cc1ccc(C)c(NS(=O)(=O)c2ccc(-c3cnc(C4CC4)o3)cc2)c1,?,-49.8%,?,nt,51.0
N#C/C(=C/c1ccccc1[N+](=O)[O-])C(=O)NCc1ccco1,?,-6.9%,30.5%,-2.1%,-2.5
O=C(O)c1cccc(N/N=C/c2cccs2)c1,?,3.4%,5.6%,10µM*,-12.2
COc1ccc2[nH]c3c(c2c1)CCN1C(=O)C(CC(=O)NCc2ccco2)C[C@H](C(=O)N2CCCCC2)[C@@]31CCc1ccccc1 (some centres undefined),i,-2.3%,-8.3%,-4.1%,-56.1*
COc1cccc(OC)c1C(=O)Nc1ccc(N2CCN(C(=O)c3cccs3)CC2)cc1,i,-24.2%,-5.8%,2.0%,0.0
O=C(c1ccco1)N1c2ccccc2Sc2ccccc21,i,-5.5%,-2.0%,-9.2%,-50.2*
COc1cc2nccc(Oc3ccc(NC(=O)NC4CC4)c(Cl)c3)c2cc1C(N)=O,nt,nt,nt,3.43µM*,nt
CCN(CC)CCN(C(=O)/C=C/c1cccs1)c1nc2ccc(C)cc2s1,i,-4.0%,3.2%,nt,4.8
CCN(CC)C1CCN(C(=O)c2cnn(-c3nccc(-c4ccccc4OC)n3)c2-c2ccco2)C1 (centres undefined),i,nt,nt,nt,nt
CC(C)(C)c1cc(C(C)(C)C)c(NC(=O)c2c[nH]c3ccccc3c2=O)cc1O,nt,nt,nt,8.0%,nt

# Compound activity deposited in PubChem by National Center for Advancing Translational Sciences (NCATS).
